# Results: PubChem BioAssay AID1645860 (Buhrlage Lab, Dana-Farber Cancer Institute and Novartis …, 2021)
# Hit rate of the full screen: of about 47,000 compounds, about 2,500 (5.3%) were called active. Shown is part of a subset that was picked to be rich in actives. A number with no mark means an inactive call. No stated cut-off is given here; in the data, active means inhibition above about 30%; inactive means the rest.
# Molecular target: Ubiquitin carboxyl-terminal hydrolase 30 (Homo sapiens) (UniProt Q70CQ3)
# Assay: inhibitors of human USP30 deubiquitinase (AID 1645860)
# Conditions: purified USP30, Ub-rhodamine cleavage fluorescence; at 25 µM; active compounds read high
# Ubiquitin carboxyl-terminal hydrolase 30 (Homo sapiens), sequence (Q70CQ3 whole entry, looked up): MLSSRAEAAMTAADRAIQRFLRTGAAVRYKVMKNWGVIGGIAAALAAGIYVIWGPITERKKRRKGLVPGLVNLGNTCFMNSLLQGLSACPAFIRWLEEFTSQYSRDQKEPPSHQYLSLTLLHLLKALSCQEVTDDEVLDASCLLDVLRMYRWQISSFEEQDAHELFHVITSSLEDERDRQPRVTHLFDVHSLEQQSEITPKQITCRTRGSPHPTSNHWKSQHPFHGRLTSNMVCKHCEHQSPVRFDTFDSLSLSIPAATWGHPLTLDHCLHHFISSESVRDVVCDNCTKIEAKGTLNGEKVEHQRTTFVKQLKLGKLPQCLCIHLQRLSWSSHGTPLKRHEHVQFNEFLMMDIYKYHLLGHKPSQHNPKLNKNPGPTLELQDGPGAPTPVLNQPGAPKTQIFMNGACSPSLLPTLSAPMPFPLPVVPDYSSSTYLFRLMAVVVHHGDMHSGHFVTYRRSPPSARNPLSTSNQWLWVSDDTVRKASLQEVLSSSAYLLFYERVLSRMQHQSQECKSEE
row,Structure (SMILES),inhibition
1,O=C(C1CCCCC1)N1CCC(c2nc3c(nnn3Cc3cccc(F)c3)c(=O)[nH]2)CC1,19.3%
2,Cc1ccc(Cn2c(C)c(CNCCC3=CCCCC3)c(C(=O)O)c2C)cc1,-1.85%
3,Cc1ccnc(Nc2nc(-c3ccccc3)c3cc(Cl)ccc3n2)n1,82.8% (active)
4,CCc1ccc(NC(=O)N2CCC3(CC2)COc2ccccc2S(=O)(=O)N(C)C3)cc1,-0.131%
5,O=C(CN1C(=O)c2cccnc2Sc2ccccc21)Nc1ccc(F)cc1F,-96.8%
6,COc1ccccc1NC(=O)C1=C(C)Nc2ncnn2C1c1ccc(C)o1 (stereo not drawn),-6.73%
7,CCN(CC)S(=O)(=O)c1ccc(C(=O)Nc2sc(C)c(C)c2C(N)=O)cc1,36.2% (active)
8,Cc1ccc(NC(=O)Cn2c(N3CCCC3)nc(C)cc2=O)cc1,18.2%
9,CC(CCc1ccccc1)NC(=O)/C=C/c1cccc([N+](=O)[O-])c1 (stereo not drawn),34.1% (active)
10,CN1CCc2c(sc3nc(SCCc4ccccc4)n(-c4ccccc4)c(=O)c23)C1,-152%
11,Cc1cc(C)c(S(=O)(=O)Nc2ccc(Cn3cncn3)cc2)cc1C,-29.3%
12,Cc1nc(Nc2ccc(NC(=O)c3ccco3)cc2)cc(N2CCCCC2)n1,-38.5%
13,COc1ccc(C2c3c(oc4ccccc4c3=O)C(=O)N2c2cc(C)on2)cc1 (stereo not drawn),23.7%
14,O=C(NC1CCCCC1)c1ccc2c(=O)nc3c(-c4ccccc4F)n[nH]n3c2c1,-42.8%
15,Cc1ccc(CNC(=O)c2cc(=O)nc3sc(N4CCCC(C)C4)nn23)cc1 (stereo not drawn),30.1% (active)
16,COc1ccc2ccccc2c1S(=O)N1CCN(c2ccccc2F)CC1 (stereo not drawn),1.36%
17,O=C(NCc1ccc2c(c1)OCO2)c1cc2c(s1)CS(=O)(=O)C2,34.4% (active)
18,Fc1ccccc1CNc1nnc(-c2nnc(C3CC3)o2)c2ccccc12,23.3%
19,Cn1nnc2c1CCN(C(=O)C1CCC1)C2COCc1ccccc1 (stereo not drawn),-10.7%
20,CCOc1ccc(Nc2nc(O)c(CC(=O)Nc3cccc(C)c3)s2)cc1,33.8% (active)
21,CCCCS(=O)(=O)N1C[C@H]2CC[C@@]3(N=C(C)N(CC4CC4)C3=O)[C@H]2C1,12.5%
22,Cc1cccc(-c2cccc(C3CCCN(C(=O)c4cnccn4)C3)n2)c1 (stereo not drawn),-38%
23,Cc1nnc(NCc2ccc(Cl)cc2)[nH]c1=O,26%
24,O=c1c2cnc(N3CCOCC3)nc2ccn1CCc1ccccc1,12.9%

row,Structure (SMILES),inhibition
1,COc1cc(NS(=O)(=O)c2ccc3c(c2)N(C)CCO3)cc(OC)c1,0.0144%
2,CCC(C(=O)Nc1ccc(-c2cn3cccnc3n2)cc1)c1ccccc1 (stereo not drawn),-89.6%
3,Cc1cccc(NS(=O)(=O)c2ccc3nnc(C)n3c2)c1,-4.01%
4,N#Cc1ccc(OC(=O)c2cc(S(=O)(=O)N3CCOCC3)c(Cl)cc2Cl)cc1,1.53%
5,Cc1ccc(-c2nc(-c3cccc(-c4ccnn4C)c3)no2)cc1,4.68%
6,COC(=O)COc1cccc2c(=O)n(CC(=O)N3CCc4ccccc43)ccc12,37% (active)
7,O=C(CSc1nnc(-c2ccc3c(c2)OCO3)n1-c1ccccc1)OCC(=O)c1ccccc1,69.9% (active)
8,O=C(CN1C(=O)C2CCCC2=Nc2ccccc21)Nc1ccc(F)cc1F (stereo not drawn),32.2% (active)
9,Cn1nc(C(=O)Nc2ccc(F)cc2)c(=O)c2ccccc21,-0.148%
10,CC(C)n1cnc2c1C(C(=O)N1CCN(C)CC1)N(Cc1ccccc1)CC2 (stereo not drawn),9.34%
11,CC(CNC(=O)c1csc(C(=O)N2CCCC2)n1)c1ccccc1 (stereo not drawn),-12%
12,O=C(NC1CCCCCC1)c1nc(Cn2cnc3ccccc3c2=O)no1,9.85%
13,O=C(c1ccccc1)N1CCC(c2nc3c(nnn3Cc3c(Cl)cccc3Cl)c(=O)[nH]2)CC1,-14.3%
14,Cc1ccc(F)c2c(=O)c3c([nH]c12)CCN(CC(=O)Nc1cccc(C#N)c1)C3,-178%
15,CC1=C(c2ccc(C)cc2)S(=O)(=O)NC1=NCc1cccc(Br)c1,3.77%
16,Cc1ccc(S(=O)(=O)N(CC(=O)NC(C)c2ccccc2)Cc2ccccc2F)cc1 (stereo not drawn),32.6% (active)
17,CC(=O)Nc1ccc(S(=O)(=O)NCc2ccc(C(=O)NCc3ccc(C)cc3)cc2)cc1,-1.25%
18,O=C(NCCc1ccccc1)c1ccc2c(=O)nc3c(-c4ccccc4F)n[nH]n3c2c1,-10.3%
19,C=C1CCC2[C@](C)(CCC[C@]2(C)C(=O)OC)[C@H]1CCc1ccoc1/C=C/C(=O)O (stereo partly drawn),61.8% (active)
20,O=C(Nc1ccc(N2CCN(C3CCCC3)C2=O)nc1)c1cccnc1,-14.2%
21,COc1cc(C)c(CN2CCC(c3cc(=O)[nH]c(C)n3)C2)cc1C (stereo not drawn),8.61%
22,C[C@@H]1O[C@@H](OC2[C@H](Oc3cc(O)c4c(c3)OC(c3ccc(O)cc3)CC4=O)O[C@H](CO)[C@@H](O)[C@@H]2O)[C@H](O)[C@H](O)[C@H]1O (stereo partly drawn),33% (active)
23,O=C(Cn1cnc2c(sc3ccccc32)c1=O)Nc1ccc2c(c1)OCCO2,-498%
24,O=C(Cn1cc(S(=O)(=O)Cc2ccccc2F)c2ccccc21)N1CCCCCC1,3.16%

row,Structure (SMILES),inhibition
1,Cc1c(S(=O)(=O)N2CCCCC2)c(C)n(C)c1-c1nnc(C2CCC2)o1,3.55%
2,c1ccc(-c2nccc(-c3ccc(-n4cncn4)cc3)n2)nc1,23.2%
3,COc1ccc2ncc(S(=O)(=O)c3ccccc3)c(Nc3ccc(F)cc3)c2c1,38.4% (active)
4,O=C(Cc1ccccc1)N1CCN(c2ccc(N3CCCC3)nn2)CC1,-15.8%
5,COc1ccc(Cc2noc(C3(c4ccc(Cl)cc4)CCOCC3)n2)cc1,-0.175%
6,Cc1noc(C)c1CSc1ccccc1C(=O)N(C)Cc1ccc2c(c1)OCO2,25.1%
7,Cc1nc2ccccc2c(=O)n1CC(=O)N1CCCc2ccccc21,17.4%
8,Cc1noc(C)c1CC(=O)N1CCN(S(=O)(=O)c2ccc(C3CCCCC3)cc2)CC1,29.4%
9,O=C(CCC(=O)N(c1ccccc1)c1ccccc1)Nc1ccccc1,-16.4%
10,CCNC(=O)c1ccc2c(c1)nc1n2CCN(CC2CCCO2)C1 (stereo not drawn),-93.9%
11,CN1C(=O)c2ccccc2C(C(=O)N2CCc3ccccc3C2)C1c1cccs1 (stereo not drawn),25%
12,COc1ccccc1NC(=O)c1cccc(S(=O)(=O)N2CCc3ccccc32)c1,-7.37%
13,N#Cc1ccc(C(=O)Nc2cccc(-c3noc(C4CC4)n3)c2)c(F)c1,13.2%
14,Cc1ccc(S(=O)(=O)Nc2ccc(-c3c[n+]4ccccc4n3C)cc2)cc1,21.2%
15,Cc1cc2c(cc1S(=O)(=O)N1CCC(C(=O)N(C)Cc3ccco3)CC1)OCC(=O)N2,26.1%
16,COc1cccc(CNC(=O)C2(C)Oc3cccnc3N(C)C2=O)c1 (stereo not drawn),-5.25%
17,COc1ccccc1OCC(=O)Nc1cc(C(F)(F)F)ccc1N1CCCCC1,-1.33%
18,C=C1CC[C@@H]2[C@@]3(C)CCC(=O)C(C)(C)[C@@H]3CC[C@@]2(C)[C@]12Cc1c(c(C)c(C)oc1=O)O2,30.3% (active)
19,Fc1cccc(Nc2nc(-c3ccncc3)nc3c2CCC3)c1,23.2%
20,O=C(C1CCCCC1)N1CCN(c2ncnc3c2nnn3Cc2ccccc2)CC1,43.1% (active)
21,CCc1nnc(-c2csc(S(=O)(=O)NC3CCCCCC3)c2)o1,16.4%
22,O=C(COC(=O)C1CCN(S(=O)(=O)c2c(Cl)cccc2Cl)CC1)Nc1ccc2c(c1)CCC2,11.6%
23,Cc1cc(F)ccc1NC(=O)Cc1n[nH]c(Cc2ccccc2)n1,-13.4%
24,Cc1nc2nc(NCc3ccccc3)[nH]n2c(=O)c1CCC(=O)N1CCC(C)CC1,0.108%

row,Structure (SMILES),inhibition
1,O=S(=O)(Nc1ccccc1Cc1ccccc1)c1ccccc1F,16.2%
2,CC(C)c1noc(-c2ccc(OCC(=O)Nc3ccccc3Br)cc2)n1,30.7% (active)
3,Cc1ccccc1-c1nc(-c2cn(CC(=O)Nc3ccccc3)cn2)no1,-44.4%
4,CC(C)C(=O)Nc1nc2cc(NS(=O)(=O)c3ccccc3)ccc2s1,36.4% (active)
5,O=C(CSc1ncnc2c1nnn2-c1ccc(F)cc1)N1CCc2ccccc21,3.49%
6,CCN1C(=O)CCc2cc(NC(=O)Cc3ccc(OC)c(Cl)c3)ccc21,-7.67%
7,O=C(Nc1ccc2sc(NC(=O)C3CCCCC3)nc2c1)NC1CCCC1,0.0388%
8,Cc1nc2cc3c(cc2n1CC(=O)NCCc1ccccc1)OCCO3,-5.99%
9,CC(CCc1ccccc1)NCc1c(C(=O)O)n(Cc2ccccc2F)c2ccccc12 (stereo not drawn),33.3% (active)
10,COc1cc(OC)cc(-c2nnc(NC(=O)c3ccc([N+](=O)[O-])o3)o2)c1,40.1% (active)
11,Nn1c(SCC(=O)Nc2ccccc2F)nnc1-c1n[nH]c2c1CCC2,-0.125%
12,COc1ccccc1OCCC(=O)Nc1cccc(S(=O)(=O)N(C)C)c1,11.1%
13,C[C@]12C(=O)N(C3CC3)CC(=O)N1CC(c1ccccc1Cl)c1c2[nH]c2ccccc12 (stereo partly drawn),21.3%
14,CC(C)Cc1cc(C(=O)N2CCN(C)CC(C(N)=O)C2)on1 (stereo not drawn),16.9%
15,O=C1NCCCC12CCN(Cc1cnc3ccccc3n1)CC2,10.3%
16,Cc1nc(-c2cnccn2)n(CC(=O)Nc2ccc(F)cc2)c(=O)c1C,2.83%
17,CC(=O)Nc1onc(C)c1-c1ccc(C)c(S(=O)(=O)Nc2ccccc2)c1,-17.6%
18,CCN(C(=O)c1nc(-c2cccc(F)c2)n2c1CCCCC2)c1ccccc1,-10.9%
19,CC(C)c1ccc(C(=O)N2CCN(c3cnn4cnnc4c3)CC2)cc1,-7.33%
20,Cc1nn(-c2cccc(F)c2)c2c1c(C)c(CCC(=O)NCc1ccccn1)c(=O)n2C,58.6% (active)
21,Cc1ccc(Cn2cc(-c3noc(-c4ccccn4)n3)nn2)cc1,15%
